Laboratory results: PubChem BioAssay (EPA / NIEHS)
Active and inactive are the calls of the source. Rule for the calls: active = hit-call score of the fitted dose curve at least 0.9, where 1 is the maximum; inactive = score below 0.9.

Assays:
[1] = ATG_E_Box_CIS: Attagene CIS-FACTORIAL HepG2 Assay for human Enhancer Box (E-box) (AID 2282936); details: HepG2 E-box cis-reporter transcription, actives raise or lower the signal
Summary of the method: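 First, HepG2 cells receive multiple cis-regulated reporter constructs by transient transfection. Next, chemicals are applied for 24 h. Finally, reporter mRNA is quantified via RT-PCR and capillary electrophoresis, with DMSO as baseline.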

[2] = ATG_M_61_CIS: Attagene CIS-FACTORIAL HepG2 Assay for M61 Transcription Factor (Internal Marker) (AID 2282937); details: HepG2 Attagene CIS-FACTORIAL M61 internal marker reporter; actives raise or lower the signal
Summary of the method: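 Readout is reporter mRNA by RT-PCR, fluorescent primer extension and capillary electrophoresis, with gain or loss fitted relative to DMSO. Transfected HepG2 cells carrying endogenous-TF-driven cis reporters were exposed to chemicals for 24 hours.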

[3] = ATG_EGR_CIS: Attagene CIS-FACTORIAL HepG2 Assay for human Early Growth Response 1 (EGR1) (AID 2282938); details: HepG2 Attagene CIS-FACTORIAL EGR reporter mRNA; actives raise or lower the signal
Summary of the method: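 After 24 h compound exposure, RNA from reporter-transfected HepG2 cells was reverse-transcribed, PCR-amplified, fluorescently labelled and resolved by capillary electrophoresis. EGR1 reporter transcript changes, up or down, were fitted against DMSO, reflecting endogenous transcription-factor activity.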

[4] = ATG_M_19_CIS: Attagene CIS-FACTORIAL HepG2 Assay for M19 Transcription Factor (Internal Marker) (AID 2282939); details: HepG2 Attagene CIS-FACTORIAL M19 internal marker reporter; actives raise or lower the signal
Summary of the method: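 Background-control endpoint from a multiplexed HepG2 reporter panel. Cells carrying cis-regulated reporter constructs are treated 24 h, then reporter transcripts are amplified, fluorescently labelled and sized by capillary electrophoresis. DMSO defines baseline.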

[5] = ATG_ERE_CIS: Attagene CIS-FACTORIAL HepG2 Assay for Estrogen Response Element (ERE) (AID 2282940); details: HepG2 ERE cis-reporter, Attagene RNA transcript; actives raise or lower the signal
Summary of the method: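 Cells used were human hepatoma HepG2, transfected with multiple reporter transcription units under cis-regulatory promoters. Reporter mRNA, read 24 h post-dosing via fluorescent RT-PCR products on capillary electrophoresis, was fitted bidirectionally relative to DMSO.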

[6] = ATG_Ets_CIS: Attagene CIS-FACTORIAL HepG2 Assay for human Erythroblast Transformation Specific (ETS) (AID 2282941); details: HepG2 ETS cis-reporter transcription, actives raise or lower the signal
Summary of the method: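 After transient cis-reporter transfection, HepG2 cells receive test chemical for 24 h. Reporter mRNA levels, measured by RT-PCR and capillary electrophoresis fluorescence, are analysed bidirectionally relative to the DMSO baseline.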

[7] = target: Hepatocyte nuclear factor 3-beta (Homo sapiens) (UniProt Q9Y261); assay: ATG_FoxA2_CIS: Attagene CIS-FACTORIAL HepG2 Assay for human Forkhead box A2 (FOXA2) (AID 2282942); details: HepG2 cis-reporter transcription factor activity, 24 h; actives raise or lower the signal
Summary of the method: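 Endogenous transcription factor activity is captured via cis-element-driven reporter transcripts in transfected HepG2. Total RNA taken at 24 h post-dosing; labelled RT-PCR products resolved by capillary electrophoresis. Gain or loss fitted versus DMSO.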

[8] = ATG_FoxO_CIS: Attagene CIS-FACTORIAL HepG2 Assay for human Forkhead box O (FoxO) (AID 2282943); details: HepG2 Attagene cis-reporter, FoxO element, mRNA; actives raise or lower the signal
Summary of the method: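 Read-out: fluorescence of 6-FAM-labelled reporter cDNA fragments resolved by capillary electrophoresis. Transiently transfected HepG2 cells were dosed for 24 h; activity fitted in both directions relative to DMSO controls.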

[9] = ATG_GATA_CIS: Attagene CIS-FACTORIAL HepG2 Assay for human GATA Binding Protein (AID 2282944); details: HepG2 GATA cis-element reporter, Attagene multiplex mRNA; actives raise or lower the signal
Summary of the method: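 Endogenous transcription factor activity was captured through cis-promoter-driven reporters in transfected HepG2 cells. After 24 h exposure, reporter transcripts were quantified by RT-PCR with fluorescent capillary electrophoresis, and responses fitted both directions against DMSO.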

[10] = ATG_GLI_CIS: Attagene CIS-FACTORIAL HepG2 Assay for human Zinc Finger Protein GLI1 (AID 2282945); details: HepG2, Attagene cis-factorial reporter mRNA, GLI element; actives raise or lower the signal
Summary of the method: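 Transiently transfected HepG2 cells report endogenous transcription factor activity via cis-element-driven reporter units. After 24 h compound exposure, reporter mRNA was measured by RT-PCR with capillary electrophoresis; bidirectional fitting against DMSO baseline.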

Measured: AC50

Sequence of Hepatocyte nuclear factor 3-beta (Homo sapiens) (Q9Y261 whole entry, looked up): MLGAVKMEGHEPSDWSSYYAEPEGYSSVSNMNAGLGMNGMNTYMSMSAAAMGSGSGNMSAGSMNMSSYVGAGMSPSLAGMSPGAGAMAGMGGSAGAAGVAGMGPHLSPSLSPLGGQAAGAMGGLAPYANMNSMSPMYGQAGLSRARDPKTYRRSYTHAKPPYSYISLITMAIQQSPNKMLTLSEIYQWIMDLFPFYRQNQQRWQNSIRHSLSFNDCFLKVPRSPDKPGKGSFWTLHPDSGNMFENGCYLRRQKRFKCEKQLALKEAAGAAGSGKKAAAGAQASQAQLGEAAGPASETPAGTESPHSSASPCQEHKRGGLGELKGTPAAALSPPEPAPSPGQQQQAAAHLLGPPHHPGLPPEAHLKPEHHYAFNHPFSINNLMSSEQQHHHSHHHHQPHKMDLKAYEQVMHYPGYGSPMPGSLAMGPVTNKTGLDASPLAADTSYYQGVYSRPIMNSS

CC(Cl)(Cl)C(=O)O
inactive: all assays above

O=S1(=O)OCC2C(CO1)C1(Cl)C(Cl)=C(Cl)C2(Cl)C1(Cl)Cl (stereo not given)
active: [1] 26.5 µM | [3] 179 µM | [5] 1.84 µM | [10] 186 µM
inactive: all other assays above

O=[N+]([O-])c1ccc(Cl)c(Cl)c1
inactive: all assays above

Nc1ccc(Cl)cc1
inactive: all assays above

CC(C)(C)c1ccccc1OP(=O)(Oc1ccccc1)Oc1ccccc1
active: [5] 12.4 µM
inactive: all other assays above

CC(C)(C)N(NC(=O)c1ccc(Cl)cc1)C(=O)c1ccccc1
inactive: all assays above

FC(F)(F)C(F)(C(F)(F)F)C(F)(F)C(F)(F)CC1CO1 (stereo not given)
inactive: all assays above

CC(C)(C)OOC(C)(C)C
inactive: all assays above

Nc1ccc2ccccc2c1
inactive: all assays above

COP(=O)(O)OC
inactive: all assays above

c1ccc2c(c1)Nc1ccccc1S2
active: [5] 16.2 µM
inactive: all other assays above

ClC(Cl)(Cl)c1ccccc1
active: [5] 45.1 µM
inactive: all other assays above

O=C(O)C(F)(OC(F)(F)C(F)(F)C(F)(F)F)C(F)(F)F (stereo not given)
inactive: all assays above

CNC(=O)Oc1ccc(N(C)C)c(C)c1
inactive: all assays above

ClC1=C(Cl)C2(Cl)C3C(Cl)C(Cl)CC3C1(Cl)C2(Cl)Cl (stereo not given)
active: [1] 52.3 µM | [3] 25.2 µM | [5] 11.2 µM
inactive: all other assays above

CO/N=C(/C(=O)OC)c1ccccc1COc1ccccc1C
active: [1] 100 µM | [3] 43 µM | [5] 42.9 µM
inactive: all other assays above

CCOP(=S)(OCC)SCSCC
active: [5] 14.9 µM
inactive: all other assays above
